Assay [1] in a line: compound effects on lung adenocarcinoma cell viability – A549, calcein-AM fluorescence, 48 h, basal, profiling panel (AID 1162). Also: test concentration not given here. The note with it: higher = more signal.
A short description of assay [2]: compound effects on differentiated 3T3-L1 adipocyte viability – cell-based, 3T3-L1 adipocytes, calcein-AM fluorescence, 48 h, basal, profiling panel (AID 1163). Also: test concentration not given here. The note with it: 3T3-L1 adipocytes viability, higher = more signal.
The nature of assay [3]: compound effects on hepatocellular carcinoma cell viability – HepG2, calcein-AM fluorescence, 48 h, basal, profiling panel (AID 1164). Also: test concentration not given here. The note with it: higher = more signal.
A short description of assay [4]: compound effects on multiple myeloma cell viability – MM1S, calcein-AM fluorescence, 48 h, basal, profiling panel (AID 1165).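 Also: viability of MM1S multiple myeloma cells under basal unstimulated conditions; test concentration not given here.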 To be noted: higher = more signal.
Assay [5] can be described thus: calcein-AM signal in unstimulated myeloma cells – cell-based, calcein-AM fluorescence, 48 h, PK04 Diversity Set, profiling panel (AID 1166).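 Also: cells grown under basal conditions without added stimulus; test concentration not given here.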 The note with it: RPMI8226 myeloma viability, higher = more signal.
A short description of assay [6]: JC-1 mitochondrial signal, unstimulated HepG2 cells – cell-based, JC-1 fluorescence, 24 h, 100 nL compound, profiling panel (AID 1167). Also: test concentration not given here. To be noted: HepG2 mitochondrial potential, higher = more signal.
Assay [7] can be described thus: JC-1 mitochondrial signal, unstimulated adipocytes – cell-based, JC-1 fluorescence, 3T3-L1 adipocytes, 24 h, 100 nL compound, profiling panel (AID 1168). Also: test concentration not given here. The note with it: JC-1 mitochondrial fluorescence, higher = more signal, called active from +8 up or from −8 down.
Assay [8] can be described thus: JC-1 mitochondrial signal, unstimulated myeloma cells – cell-based, JC-1 fluorescence, RPMI8226, 24 h, 100 nL compound, profiling panel (AID 1169). Also: test concentration not given here. To be noted: JC-1 mitochondrial potential fluorescence, higher = more signal.
The nature of assay [9]: JC-1 mitochondrial signal, unstimulated MM1S myeloma – cell-based, JC-1 fluorescence, 24 h, 100 nL compound, profiling panel (AID 1170). Also: test concentration not given here. The note with it: MM1S mitochondrial potential, higher = more signal.
A short description of assay [10]: resazurin metabolic signal in A549 cells – cell-based, resazurin fluorescence, 24 h, PK04 Diversity Set, profiling panel (AID 1171). Also: test concentration not given here. To be noted: A549 viability, higher = more signal, called active from +8 up or from −8 down. (In general: The colour change of resazurin is a common sign of viable cells or microbes.)
The nature of assay [11]: resazurin metabolic signal in HepG2 cells – cell-based, resazurin fluorescence, 24 h, PK04 Diversity Set, profiling panel (AID 1172). Also: test concentration not given here. The note with it: HepG2 viability, higher = more signal.
Assay [12] can be described thus: budding yeast growth changes without added modifier – OD600, strain BY4716, 24 h, basal condition, primary screen (AID 1173). To be noted: S. cerevisiae BY4716 growth, OD600, 24 h; higher = more signal, called active from +8 up or from −8 down.
Assay [13] is described as follows: viability profiling in MM1S myeloma cells – cell-based, resazurin fluorescence, basal, 24 h, PK04 Diversity Set, profiling panel (AID 1174). Also: test concentration not given here. The note with it: higher = more signal, called active from +8 up or from −8 down.
Assay [14] has as its target Dihydroorotate dehydrogenase (quinone), mitochondrial (Plasmodium falciparum (isolate 3D7)) (UniProt Q08210). The assay is described as follows: inhibition of P. falciparum DHODH – biochemical, C-terminal His tag, absorbance 600 nm, primary screen (AID 1175).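 Also: recombinant parasite enzyme with a five histidine tag at its C terminus; test concentration not given here.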 To be noted: PfDHODH enzyme, DCIP absorbance 600 nm; higher = more signal, called active from +8 up or from −8 down.

The nature of assay [15]: inhibition of PAO1 biofilm formation – strain PAO1, LB-PBS medium, absorbance 600 nm, primary screen (AID 1176). Also: test concentration not given here. The note with it: P. aeruginosa PAO1 growth/biofilm, A600, 12 h; higher = more signal.
Assay [16] can be described thus: growth modulation of vineyard yeast isolate – strain RM11-1a, OD600, basal, 24 h, primary screen (AID 1177).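 Also: cultures grown under basal conditions with no added stressor; test concentration not given here.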 To be noted: S. cerevisiae RM11-1a growth, OD600, 24 h; higher = more signal, called active from +8 up or from −8 down.
Assay [17] is described as follows: growth of efflux-deficient E. coli DRC39 – strain DRC39, OD650, 24 h, E. coli filamentation inducers, primary screen (AID 1178).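 Also: growth measured as culture turbidity by optical density at 650 nm; test concentration not given here.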 The note with it: E. coli DRC39 acrAB, higher = more signal, called active from +8 up or from −8 down.
Assay [18] in a line: growth of efflux-deficient E. coli DRC39 – strain DRC39, OD650, 48 h, E. coli filamentation inducers, primary screen (AID 1179).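 Also: screen aims at cell division blockers that make cells filament.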 To be noted: E. coli DRC39 delta-acrAB growth, higher = more signal, called active from +8 up or from −8 down.
Assay [19] can be described thus: viability profiling in RPMI8226 myeloma cells – cell-based, resazurin fluorescence, basal, 24 h, PK04 Diversity Set, profiling panel (AID 1180).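 Also: RPMI8826 multiple myeloma cell line at 5000 cells per well; test concentration not given here.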 To be noted: higher = more signal.
In assay [20] the target is E3 ubiquitin-protein ligase XIAP (Homo sapiens) (UniProt P98170). In words: small molecules binding XIAP protein – biophysical, small-molecule microarray, fluorescence 635 nm, primary screen (AID 1181).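 Also: score merges 667 nm emission and signal to noise over triplicate slides.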 The note with it: higher = more signal.

The structures appear in SMILES notation. Calls of active or inactive are those of the source. Unless noted, no rule for the calls is given here.

The text below walks through data of PubChem BioAssay.

Chain of E3 ubiquitin-protein ligase XIAP (Homo sapiens) (P98170 whole entry, looked up): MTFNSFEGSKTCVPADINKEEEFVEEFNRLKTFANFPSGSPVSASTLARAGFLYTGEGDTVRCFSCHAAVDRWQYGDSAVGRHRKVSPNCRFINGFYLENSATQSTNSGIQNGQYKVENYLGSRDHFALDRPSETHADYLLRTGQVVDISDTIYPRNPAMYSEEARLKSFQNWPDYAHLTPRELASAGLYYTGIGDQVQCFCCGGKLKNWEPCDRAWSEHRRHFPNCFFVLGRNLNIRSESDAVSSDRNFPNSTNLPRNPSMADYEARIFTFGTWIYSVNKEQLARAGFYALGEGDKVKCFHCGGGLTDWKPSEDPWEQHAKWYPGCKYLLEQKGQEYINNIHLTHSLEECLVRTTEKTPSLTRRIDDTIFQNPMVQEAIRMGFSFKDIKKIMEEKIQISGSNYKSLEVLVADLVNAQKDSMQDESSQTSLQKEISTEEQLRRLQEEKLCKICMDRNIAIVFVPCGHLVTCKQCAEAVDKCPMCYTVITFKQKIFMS
Chain of Dihydroorotate dehydrogenase (quinone), mitochondrial (Plasmodium falciparum (isolate 3D7)) (Q08210 whole entry, looked up): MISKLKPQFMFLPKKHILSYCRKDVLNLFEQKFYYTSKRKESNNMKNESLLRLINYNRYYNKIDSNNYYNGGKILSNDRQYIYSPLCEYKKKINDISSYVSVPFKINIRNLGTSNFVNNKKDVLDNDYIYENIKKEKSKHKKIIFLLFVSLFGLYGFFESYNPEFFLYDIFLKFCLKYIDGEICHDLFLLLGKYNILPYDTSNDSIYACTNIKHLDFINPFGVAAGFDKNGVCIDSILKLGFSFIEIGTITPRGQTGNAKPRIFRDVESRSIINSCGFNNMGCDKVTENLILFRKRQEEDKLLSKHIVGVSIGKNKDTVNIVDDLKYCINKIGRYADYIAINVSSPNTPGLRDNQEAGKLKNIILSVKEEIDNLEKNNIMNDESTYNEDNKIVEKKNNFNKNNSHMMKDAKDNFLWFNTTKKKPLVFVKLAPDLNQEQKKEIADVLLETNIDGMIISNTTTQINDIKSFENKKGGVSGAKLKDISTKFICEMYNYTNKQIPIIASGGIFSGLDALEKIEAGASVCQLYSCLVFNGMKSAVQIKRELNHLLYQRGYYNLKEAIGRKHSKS

Regarding `C=CCC(OC(C)=O)[C@@H]1[C@@H](N(Cc2cccc3ccccc23)C(=O)c2ccc(C)cc2)c2cc(OCCCO)ccc2N1C(=O)Cc1ccc2ccccc2c1` (stereo not given in full), the z-score in [1] was 0.396; in assay [2], 1.05; in assay [3], 1.55; in assay [4], 0.83; in assay [5], 0.986; in assay [6], 3.54. For the same compound, the z-score in [7] is 0.598 (inactive); in [8], 0.152; in [9], -0.984; in assay [10], 0.433 (inactive); in [11] it was 0.0546; in [12], -1.34 (inactive). Also, the z-score in assay [13] is 0.802 (inactive); in assay [15] it was 0.0642 (inactive); in assay [16], -1.31 (inactive); in [17] it was 0.72 (inactive); in assay [18], 1.28 (inactive); in assay [19], 0.608. Besides, the composite z-score in assay [14] is -2.08 (inactive); in [20], 0.0264.

Regarding `NCCCCCCNC(=O)[C@@H]1C[C@@H]2C(=O)NCC(=O)N2[C@@H]1c1cccc(OCCO)c1`, the z-score in assay [1] is 0.51; in [2], 0.22; in assay [3], 1.06; in assay [4] it was 0.604; in assay [5] it was -0.431; in assay [6], 1.14. For the same compound, the z-score is 0.885 (inactive) in assay [7]; 0.533 in [8]; 0.307 in assay [9]; 0.678 (inactive) in assay [10]; -0.903 in [11]; -0.277 (inactive) in [12]. The z-score in [13] was 0.717 (inactive); in assay [15], -0.0617 (inactive); in assay [16] it was -0.121 (inactive); in assay [17], 0.295 (inactive); in assay [18], 0.976 (inactive); in assay [19], 0.438. Further, the composite z-score in assay [14] is -0.775 (inactive); in assay [20], -0.213.

Consider `O=C(N1CCOCC1)[C@]1(CCS(=O)(=O)c2ccccc2)N=C(c2ccc(OCCCO)cc2)O[C@@H]1c1ccccc1`, for which the z-score in [1] is 0.569; in [2] it was 1.29; in [3], 0.176; in assay [4] it was -0.345; in assay [5], -0.0091; in assay [6], 1.43. Further, the z-score in [7] is 1.14 (inactive); in assay [8], -0.176; in assay [9], -0.424; in assay [10] it was 0.54 (inactive); in assay [11] it was 0.945; in assay [12], 1.14 (inactive). For the same compound, the z-score in assay [13] was 0.564 (inactive); in assay [15], -0.981 (inactive); in [16], 2.17 (inactive); in [17], 2.71 (inactive); in [18] it was 0.546 (inactive); in assay [19] it was 0.413. For the same compound, the results for the composite z-score in [14] and in [20] were 2.06 (inactive) and 0.0379, respectively.

With `CC(C)N1CC=CC23O[C@@H]4/C=C\CCCOC(=O)C4[C@H]2C(=O)N(C(C)CO)[C@@H]3C1=O` (stereo not given in full), the z-score in [1] is 0.0513; in [2], 0.512; in [3] it was -0.145; in [4], 0.967; in assay [5], 0.629; in assay [6], 0.412. Also, the z-score in [7] was -1.54 (inactive); in assay [8], 0.0317; in assay [9] it was -1.08; in assay [10], 0.753 (inactive); in assay [11], 0.876; in [12] it was -1.69 (inactive). In addition, the z-score in assay [13] is 0.832 (inactive); in assay [15], 0.0126 (inactive); in assay [16], 0.14 (inactive); in assay [17], 1.1 (inactive); in assay [18], 0.906 (inactive); in assay [19], 0.734. Also, the composite z-score in assay [14] was -0.555 (inactive); in [20], -0.102.
